# Test results: PubChem BioAssay
# The source made the active and inactive calls.
# Assays:
# [1] = optical density shifts of acrAB sulA E. coli – strain DRC41, OD650, 48 h, E. coli filamentation inducer project, primary screen (AID 1152); conditions: higher = more signal, called active from +8 up or from −8 down;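 also: E. coli MC1000 strain DRC41 lacking acrAB efflux pump and sulA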
# [2] = probe aLefty1 binding on compound microarray – biochemical, small-molecule microarray, 635/667 nm fluorescence, primary screen (AID 1153); conditions: higher = more signal;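 also: score merges spot fluorescence with signal-to-noise ratio from the scanned slide images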
# [3] = plasmodial surface anion channel blockers, osmotic lysis – cell-based, P. falciparum Indochina, OD700, 1 h, primary screen (AID 1154); conditions: P. falciparum Indochina infected RBC osmotic lysis, higher = more signal, called active from +8 up or from −8 down
# [4] = plasmodial surface anion channel blockers, osmotic lysis – cell-based, P. falciparum Indochina, OD700, 2 h, primary screen (AID 1155);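 also: lysis reports solute entry through the parasite surface anion channel PSAC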; conditions: P. falciparum Indochina infected erythrocytes, higher = more signal, called active from +8 up or from −8 down
# [5] = changes in parasitized red cell lysis, either direction – P. falciparum Indochina, OD700, 3 h, PSAC antagonist project, primary screen (AID 1156); conditions: P. falciparum-infected erythrocytes, osmotic lysis, higher = more signal, called active from +8 up or from −8 down
# [6] = plasmodial surface anion channel blockers, osmotic lysis – cell-based, P. falciparum Indochina, OD700, 18 h, primary screen (AID 1157); conditions: P. falciparum Indochina infected erythrocytes, osmotic lysis OD700, 18 h; higher = more signal, called active from +8 up or from −8 down
# [7] = S6 kinase pathway phospho-S6 level changes – cell-based, A549, cytoblot, luminescence, serum-stimulated, primary screen (AID 1158); conditions: 5 h, higher = more signal;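 also: serum-stimulated A549 lung adenocarcinoma cells; signal is phosphorylated S6 detected by cytoblot immunostaining with HRP secondary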
# [8] = molecular target: NADPH oxidase 2 (Homo sapiens) (UniProt P04839); assay: compounds shifting NOX2 Amplex Red fluorescence – cell-based, HEK293-NOX2, PMA-stimulated, NOX inhibitor project, primary screen (AID 1159); conditions: 45 min, higher = more signal, called active from +8 up or from −8 down; also: test concentration not given here
# Sequence of NADPH oxidase 2 (Homo sapiens) (P04839 whole entry, looked up): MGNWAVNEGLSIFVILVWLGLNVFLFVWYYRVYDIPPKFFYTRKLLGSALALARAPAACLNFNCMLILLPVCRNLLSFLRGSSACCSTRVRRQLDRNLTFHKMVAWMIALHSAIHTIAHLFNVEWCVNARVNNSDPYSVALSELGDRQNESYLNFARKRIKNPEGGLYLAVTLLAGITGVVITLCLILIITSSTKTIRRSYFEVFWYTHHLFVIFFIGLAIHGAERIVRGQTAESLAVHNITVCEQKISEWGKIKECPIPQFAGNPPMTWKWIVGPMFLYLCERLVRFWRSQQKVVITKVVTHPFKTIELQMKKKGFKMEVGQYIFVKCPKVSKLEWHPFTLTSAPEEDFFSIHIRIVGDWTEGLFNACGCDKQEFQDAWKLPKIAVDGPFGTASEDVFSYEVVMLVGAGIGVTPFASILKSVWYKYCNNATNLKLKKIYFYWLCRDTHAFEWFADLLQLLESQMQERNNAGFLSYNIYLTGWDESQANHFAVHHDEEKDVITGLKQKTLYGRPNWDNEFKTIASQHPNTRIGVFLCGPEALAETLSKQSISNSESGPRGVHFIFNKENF
# [9] = molecular target: NADPH oxidase 4 (Homo sapiens) (UniProt Q9NPH5); assay: compounds shifting NOX4 Amplex Red fluorescence – cell-based, HEK293-NOX4, tetracycline-induced, NOX inhibitor project, primary screen (AID 1160); conditions: HEK293-NOX4, Amplex Red H2O2 fluorescence, 45 min; higher = more signal, called active from +8 up or from −8 down
# Sequence of NADPH oxidase 4 (Homo sapiens) (Q9NPH5 whole entry, looked up): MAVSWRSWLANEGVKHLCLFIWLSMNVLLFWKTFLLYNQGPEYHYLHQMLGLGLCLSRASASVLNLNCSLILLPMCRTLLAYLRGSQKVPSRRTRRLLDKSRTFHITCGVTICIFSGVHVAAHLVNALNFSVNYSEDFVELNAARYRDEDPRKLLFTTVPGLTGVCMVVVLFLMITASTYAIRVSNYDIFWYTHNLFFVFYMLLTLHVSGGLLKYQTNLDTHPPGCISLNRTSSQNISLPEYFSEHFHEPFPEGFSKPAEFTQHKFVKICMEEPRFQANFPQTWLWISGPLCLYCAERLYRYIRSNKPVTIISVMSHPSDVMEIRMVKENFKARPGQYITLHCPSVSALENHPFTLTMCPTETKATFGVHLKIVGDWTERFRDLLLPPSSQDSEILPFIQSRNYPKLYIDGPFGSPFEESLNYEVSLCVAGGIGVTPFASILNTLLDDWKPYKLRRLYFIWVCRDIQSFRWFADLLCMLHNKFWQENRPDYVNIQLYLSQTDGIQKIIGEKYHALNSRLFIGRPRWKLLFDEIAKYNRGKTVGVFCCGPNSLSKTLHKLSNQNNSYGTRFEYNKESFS
# [10] = molecular target: NADPH oxidase 5 (Homo sapiens) (UniProt Q96PH1); assay: compounds shifting NOX5 Amplex Red fluorescence – cell-based, HEK293-NOX5, NOX inhibitor project, primary screen (AID 1161); conditions: HEK293-NOX5, ionomycin, 45 min, higher = more signal
# Sequence of NADPH oxidase 5 (Homo sapiens) (Q96PH1 whole entry, looked up): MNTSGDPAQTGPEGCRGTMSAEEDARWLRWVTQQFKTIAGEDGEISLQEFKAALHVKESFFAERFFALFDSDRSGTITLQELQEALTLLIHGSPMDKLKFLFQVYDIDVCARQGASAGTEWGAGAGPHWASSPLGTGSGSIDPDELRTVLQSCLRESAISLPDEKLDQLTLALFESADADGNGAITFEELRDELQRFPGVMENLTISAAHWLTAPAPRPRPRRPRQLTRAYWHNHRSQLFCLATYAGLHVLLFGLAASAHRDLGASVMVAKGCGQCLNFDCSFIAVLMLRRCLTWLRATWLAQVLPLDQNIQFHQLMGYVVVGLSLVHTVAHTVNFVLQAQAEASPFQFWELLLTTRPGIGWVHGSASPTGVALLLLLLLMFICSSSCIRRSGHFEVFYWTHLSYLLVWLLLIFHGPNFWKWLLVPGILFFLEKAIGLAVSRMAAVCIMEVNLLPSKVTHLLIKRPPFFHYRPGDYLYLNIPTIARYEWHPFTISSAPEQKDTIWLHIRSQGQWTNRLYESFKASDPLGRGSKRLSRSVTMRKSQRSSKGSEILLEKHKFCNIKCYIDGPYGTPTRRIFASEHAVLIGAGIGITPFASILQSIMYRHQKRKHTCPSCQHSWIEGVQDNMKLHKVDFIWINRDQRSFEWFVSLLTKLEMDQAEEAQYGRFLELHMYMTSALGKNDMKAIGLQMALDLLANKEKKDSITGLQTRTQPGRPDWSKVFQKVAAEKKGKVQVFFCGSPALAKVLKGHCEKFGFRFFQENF
Structure (SMILES),z-score [1],composite z-score [2],z-score [3],z-score [4],z-score [5],z-score [6],z-score [7],z-score [8],z-score [9],z-score [10]
COc1cccc(C(=O)O[C@H]2CC[C@]3(C)C4=C(CCC3C2(C)C)[C@]2(C)CC[C@H]([C@H](C)CCCC(C)C)[C@@]2(C)CC4)c1 (stereo not given in full),3.47 (inactive),0.0752,-0.264 (inactive),-0.611 (inactive),-0.306 (inactive),-1.63 (inactive),0.801,-0.606 (inactive),0.0302 (inactive),0.689
COCCCNC(=O)[C@@]1(c2ccc([N+](=O)[O-])cc2)CC(=O)N(CC23CC4CC(CC(C4)C2)C3)[C@@H]1c1ccc(CO)cc1,0.697 (inactive),0.616,4.55 (inactive),0.958 (inactive),1.47 (inactive),0.888 (inactive),0.0694,-0.237 (inactive),-1.44 (inactive),-1.74
COCCOC(=O)N1C(=O)[C@@]2(c3cc(C#Cc4ccc(OC)cc4)ccc31)[C@H](C(=O)N1CCN(c3ncccn3)CC1)[C@H]1C(=O)O[C@H](c3ccccc3)[C@H](c3ccccc3)N1[C@@H]2c1ccc(O)cc1,0.831 (inactive),0.0773,1.39 (inactive),-0.306 (inactive),-0.119 (inactive),-0.541 (inactive),1.59,0.586 (inactive),0.19 (inactive),1.98
COC(=O)[C@@]1(Cc2ccc(OC)cc2)[C@H]2c3cc(C(=O)N(C)C)n(Cc4c(OC)[nH]cc(C)c4=O)c3C[C@H]2CN1C(=O)c1ccccc1,-0.348 (inactive),0.276,0.275 (inactive),-0.997 (inactive),-0.456 (inactive),-2.25 (inactive),2.46,0.689 (inactive),-0.265 (inactive),-3.64
CC(C)N1C(=O)C[C@@](C(=O)NCc2ccccc2)(c2ccc([N+](=O)[O-])cc2)[C@H]1c1ccc(CO)cc1,1.05 (inactive),-0.409,1.58 (inactive),-0.273 (inactive),1.03 (inactive),0.449 (inactive),-0.081,-0.85 (inactive),-0.235 (inactive),-1.72
O=C/C=C/c1ccc(Cl)cc1,0.73 (inactive),-0.0885,-0.406 (inactive),-2.04 (inactive),-0.316 (inactive),-2.54 (inactive),0.617,-0.506 (inactive),-0.869 (inactive),1.44
O=C1O[C@@H](c2ccccc2)[C@@H](c2ccccc2)N2[C@@H](c3ccc(OCCO)cc3)[C@]3(C(=O)Nc4ccc(C#CC5=CCCCC5)cc43)[C@@H](C(=O)O)[C@H]12,-0.584 (inactive),-0.0827,-3.36 (inactive),-1.76 (inactive),-10.6 (active),-0.957 (inactive),-0.106,1.67 (inactive),-1.08 (inactive),-0.216
O=C1O[C@H](c2ccccc2)[C@H](c2ccccc2)N2[C@H]1[C@@H](C(=O)O)[C@]1(C(=O)Nc3ccc(C#CC4(O)CCCCCC4)cc31)[C@H]2c1ccc(OCCO)cc1,-1.21 (inactive),-0.031,1.14 (inactive),-0.795 (inactive),-9.96 (active),-0.71 (inactive),-0.424,2.71 (inactive),-0.335 (inactive),1.25
COc1ccc([Si](C)(C)[C@H]2[C@H](CC(=O)N(CCO)Cc3ccccc3)O[C@@]3(C(=O)N(Cc4cccc(N5CCC5=O)c4)c4ccccc43)[C@@H]2C)cc1,2.2 (inactive),0.356,11.6 (active),1.88 (inactive),-0.614 (inactive),-0.356 (inactive),0.408,0.804 (inactive),0.957 (inactive),1.43
COc1ccc(C#Cc2ccc3c(c2)[C@]2(C(=O)N3)[C@H](c3ccc(O)cc3)N3[C@H](c4ccccc4)[C@H](c4ccccc4)OC(=O)[C@H]3[C@@H]2C(=O)NC[C@H](O)c2ccccc2)cc1,0.735 (inactive),-0.021,1.1 (inactive),1.09 (inactive),0.541 (inactive),0.859 (inactive),-0.193,1.91 (inactive),-0.0599 (inactive),0.22
COCCOC(=O)N1C(=O)[C@@]2(c3cc(C#CCNC(N)=O)ccc31)[C@H](c1ccc(O)cc1)N1[C@H](c3ccccc3)[C@H](c3ccccc3)OC(=O)[C@H]1[C@@H]2C(=O)Nc1nc2ccccc2s1,3.62 (inactive),0.144,1.13 (inactive),-0.361 (inactive),0.284 (inactive),-0.0972 (inactive),2.46,0.806 (inactive),0.969 (inactive),1.33
O=C(O)[C@H]1C[C@H]2C(=O)NCC(=O)N2[C@H]1c1ccc(O)cc1,1.55 (inactive),-0.0171,2.81 (inactive),0.898 (inactive),-2.6 (inactive),0.276 (inactive),0.586,-1.99 (inactive),-1.12 (inactive),-0.575
CCN(CC)c1ccc(N2CC=CC34O[C@@H]5/C=C\CCCOC(=O)C5[C@H]3C(=O)N(C(CO)C(C)C)[C@@H]4C2=O)cc1 (stereo not given in full),-0.522 (inactive),-0.137,1.38 (inactive),0.486 (inactive),0.883 (inactive),0.648 (inactive),-0.713,0.0116 (inactive),0.337 (inactive),0.492
